The text below walks through data of PubChem BioAssay (NCI).

Among the test systems are SR leukemia; RPMI-8226 leukemia; OVCAR-8 ovarian; OVCAR-5 ovarian; OVCAR-4 ovarian; SK-OV-3 ovarian; IGROV1 ovarian; OVCAR-3 ovarian; HS 578T breast; NCI/ADR-RES ovarian.
What all share (assay): NCI-60 one-dose screen, 48 h (100 = growth as untreated, 0 = no growth, -100 = all killed)
What all share (details): 10 µM unless noted

Each structure is given as a SMILES string. About 83,000 compounds went through this panel and 20% of them were active in at least one assay; those are over-represented in the sample as a whole.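 96-well plates, one dose, 48 hours. Percent growth reported; active if below 10.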 A number with no mark means an inactive call. The source made the active and inactive calls.

On to `COc1cc(-c2cc(-c3cccs3)c(C#N)c(N3CCOCC3)n2)cc(OC)c1OC`, for which the growth with SR leukemia is -1.19% (active); in the assay with RPMI-8226 leukemia it was 44.2%; in the assay on OVCAR-8 ovarian, 74.3%; with OVCAR-5 ovarian, 96.4%; in the assay with OVCAR-4 ovarian it was 85.8%; in the assay with SK-OV-3 ovarian, 141%. In addition, the growth in the assay with IGROV1 ovarian is 73.5%; with OVCAR-3 ovarian it was 149%; in the assay on HS 578T breast, 90.6%; in the assay with NCI/ADR-RES ovarian, 58.2%.

On to `COc1ccc(NC(=O)c2sc3nc(C)c(C(=O)/C=C/c4cccc(OC)c4)cc3c2N)cc1`, for which the growth was 5.9% (active) with SR leukemia; -22.9% (active) in the assay with RPMI-8226 leukemia; 11.6% in the assay with OVCAR-8 ovarian; 59.6% in the assay on OVCAR-5 ovarian; 69.1% in the assay on OVCAR-4 ovarian; 91.8% in the assay on SK-OV-3 ovarian. Also, the growth in the assay on IGROV1 ovarian is 11%; with OVCAR-3 ovarian, -18.4% (active); in the assay on HS 578T breast it was 36.8%; in the assay on NCI/ADR-RES ovarian, 19.5%.

Regarding `COc1ccc(N2CCC(=O)NC2=S)cc1`, the growth in the assay with SR leukemia is 116%; with RPMI-8226 leukemia it was 105%; with OVCAR-8 ovarian, 106%; with OVCAR-5 ovarian, 102%; in the assay on OVCAR-4 ovarian it was 106%; with SK-OV-3 ovarian, 103%. Moreover, the growth with IGROV1 ovarian is 108%; with OVCAR-3 ovarian, 109%; with HS 578T breast it was 98.7%; in the assay with NCI/ADR-RES ovarian, 98%.

Take `N#Cc1c(-c2ccccc2)cc(-c2ccccc2)n(CCCCCC(=O)Nc2ccccc2N)c1=O`: the growth in the assay with SR leukemia is 18.5%; in the assay on RPMI-8226 leukemia, -19.2% (active); in the assay on OVCAR-8 ovarian, 58.8%; in the assay with OVCAR-5 ovarian it was 66.4%; in the assay on OVCAR-4 ovarian it was 65.9%; in the assay with SK-OV-3 ovarian, 90.4%. Further, the growth in the assay on IGROV1 ovarian was 45.9%; in the assay on OVCAR-3 ovarian, 59.2%; in the assay with HS 578T breast it was 76.2%; with NCI/ADR-RES ovarian, 49%.

`COC(=O)c1cc(-c2ccc(S(C)(=O)=O)cc2)[nH]c1N/N=C/c1c(Cl)cccc1Cl`: the growth is -12.3% (active) in the assay with SR leukemia; -5.71% (active) with RPMI-8226 leukemia; 29.7% in the assay on OVCAR-8 ovarian; 42.6% in the assay with OVCAR-5 ovarian; 59.6% in the assay with OVCAR-4 ovarian; 29.2% in the assay on SK-OV-3 ovarian. The growth is -43.6% (active) in the assay on IGROV1 ovarian, -33.6% (active) with OVCAR-3 ovarian, -30.1% (active) with HS 578T breast and 3.91% (active) in the assay with NCI/ADR-RES ovarian.

For `COc1ccc(-c2cn(-c3cc(OC)c(OC)c(OC)c3)c(=O)n2C(C)=O)cc1`, the growth with SR leukemia was 22.2%; in the assay with RPMI-8226 leukemia, 95.9%; with OVCAR-8 ovarian, 94.5%; in the assay with OVCAR-5 ovarian, 84.5%; in the assay on OVCAR-4 ovarian it was 84.9%; with SK-OV-3 ovarian, 104%. The growth with IGROV1 ovarian was 77.7%; in the assay with OVCAR-3 ovarian, 109%; with HS 578T breast, 93.4%; in the assay on NCI/ADR-RES ovarian, 98.5%.

Regarding `Cc1nc(N2CCOCC2)sc1S(N)(=O)=O`, the growth is 98.3% in the assay on SR leukemia; 102% with RPMI-8226 leukemia; 103% in the assay on OVCAR-8 ovarian; 96.5% with OVCAR-5 ovarian; 112% in the assay on OVCAR-4 ovarian; 102% in the assay with SK-OV-3 ovarian. Moreover, the growth is 99.4% in the assay on IGROV1 ovarian, 102% with OVCAR-3 ovarian, 100% in the assay on HS 578T breast and 102% with NCI/ADR-RES ovarian.

Take `C=CCc1c2c(c(OC)c3ccoc13)C(=O)/C(=C/c1ccccc1OC)O2`: the growth with SR leukemia was 48%; in the assay with RPMI-8226 leukemia, 29.2%; with OVCAR-8 ovarian, 39.1%; in the assay with OVCAR-5 ovarian, 114%; in the assay on OVCAR-4 ovarian, 69.7%; in the assay on SK-OV-3 ovarian it was 79.6%. The growth with IGROV1 ovarian was 54.8%; in the assay on OVCAR-3 ovarian, 40.6%; in the assay on HS 578T breast, 58.1%; in the assay with NCI/ADR-RES ovarian it was 35.2%.

In the case of `C#CCOc1ccc2ncnc(Nc3cccc(NC(=O)C=C)c3)c2c1`, the growth was 17.1% in the assay with SR leukemia; 80.2% in the assay with RPMI-8226 leukemia; 45.8% in the assay with OVCAR-8 ovarian; 89.6% with OVCAR-5 ovarian; 76% in the assay on OVCAR-4 ovarian; 60.6% in the assay with SK-OV-3 ovarian. Moreover, the growth in the assay with IGROV1 ovarian is 33.8%; in the assay with OVCAR-3 ovarian it was 60.6%; in the assay on HS 578T breast, 67.3%; in the assay on NCI/ADR-RES ovarian it was 80.2%.

As to `OCCCC1CCN(C(Cc2ccccc2)c2ccccc2)CC1` (stereo not given), the growth in the assay on SR leukemia was 120%; in the assay on RPMI-8226 leukemia it was 98.3%; with OVCAR-8 ovarian it was 98.5%; in the assay on OVCAR-5 ovarian, 60.2%; with OVCAR-4 ovarian, 92.3%; in the assay on SK-OV-3 ovarian it was 84.9%. In addition, the growth was 96.8% in the assay with IGROV1 ovarian, 89.2% in the assay with OVCAR-3 ovarian, 101% in the assay with HS 578T breast and 93.9% with NCI/ADR-RES ovarian.

On to `CCCCN1C(=O)/C(=c2\sc3n(c2=O)C2C(NN=3)N(CC)C(=O)N2CC)c2ccccc21` (stereo not given), for which the growth in the assay with SR leukemia was 11%; in the assay with RPMI-8226 leukemia, 4.61% (active); with OVCAR-8 ovarian it was -12.5% (active); in the assay with OVCAR-5 ovarian, 25.8%; in the assay on OVCAR-4 ovarian, 37.5%; in the assay with SK-OV-3 ovarian, 24.5%. In addition, the growth is 2.64% (active) in the assay with IGROV1 ovarian, -31.5% (active) in the assay with OVCAR-3 ovarian, 6.5% (active) in the assay with HS 578T breast and -9.17% (active) with NCI/ADR-RES ovarian.

With `COc1ccccc1NC(=O)Cn1cc(CN2CCN(c3ccnc4cc(Cl)ccc34)CC2)nn1`, the growth was 92.1% with SR leukemia; 50.9% in the assay on RPMI-8226 leukemia; 93.4% in the assay on OVCAR-8 ovarian; 82.9% in the assay on OVCAR-5 ovarian; 94.1% with OVCAR-4 ovarian; 86.6% in the assay on SK-OV-3 ovarian. In addition, the growth with IGROV1 ovarian is 90.6%; in the assay with OVCAR-3 ovarian it was 101%; with HS 578T breast, 88.5%; in the assay on NCI/ADR-RES ovarian it was 91.5%.

Take `CCc1nc2c(=O)[nH]cnc2o1`: the growth with SR leukemia is 92.8%; in the assay on RPMI-8226 leukemia, 109%; in the assay on OVCAR-8 ovarian, 111%; in the assay with OVCAR-5 ovarian, 107%; in the assay on OVCAR-4 ovarian, 96.2%; in the assay on SK-OV-3 ovarian, 110%. Moreover, the growth was 111% in the assay with IGROV1 ovarian, 111% in the assay on OVCAR-3 ovarian, 102% in the assay on HS 578T breast and 101% with NCI/ADR-RES ovarian.

`CC1Cc2c(Cl)ncnc2N(C)c2ccc(F)cc21` (stereo not given): the growth in the assay with SR leukemia was 95.3%; in the assay with RPMI-8226 leukemia, 98.4%; with OVCAR-8 ovarian, 91.9%; with OVCAR-5 ovarian, 99.9%; in the assay with OVCAR-4 ovarian it was 95.4%; in the assay with SK-OV-3 ovarian, 89.6%. Moreover, the growth with IGROV1 ovarian is 105%; in the assay on OVCAR-3 ovarian, 106%; with HS 578T breast it was 64.1%; in the assay with NCI/ADR-RES ovarian, 101%.
